Results on 40 compounds are retold here after PubChem BioAssay (EPA / NIEHS).

Active and inactive are the calls of the source. How the source made its calls: active means hit-call score of the fitted dose curve at least 0.9, where 1 is the maximum; inactive means score below 0.9.

Read-out in the assay: Transforming growth factor beta 1 (TGFb1), TGFB1 (gene 7040)
Description: BSK_BE3C_TGFb1: BioMAP Diversity Plus: BE3C Assay for Transforming growth factor beta 1 (TGFb1) Biomarker Activity (AID 2283036). The settings on record: primary human bronchial epithelial cells; actives raise or lower the signal. Here is the method: BSK_BE3C is a cell-based, multiplexed-readout assay that uses bronchial epithelial cell, a human lung primary cell, with measurements taken at 24 hours after chemical dosing in a 96-well plate.BSK_BE3C_TGFb1 is an assay component measured in the BSK_BE3C assay. It measures TGF-b1 antibody related to regulation of gene expression using ELISA technology.Data from the assay component BSK_BE3C_TGFb1 was analyzed into 1 assay endpoint. This assay endpoint, BSK_BE3C_TGFb1, was analyzed with bidirectional fitting relative to DMSO as the negative control and baseline of activity. Using a type of binding reporter, gain or loss-of-signal activity can be used to understand changes in the signaling as they relate to the gene TGFB1. Furthermore, this assay endpoint can be referred to as a primary readout, because this assay has produced multiple assay endpoints where this one serves a signaling function. To generalize the intended target to other relatable targets, this assay endpoint is annotated to the growth factor intended target family, where the subfamily is transforming growth factor beta.
The levels of cell surface (or secreted, indicated by the prefix "s") biomarker endpoints were measured by ELISA. Overt cytotoxicity to cells in confluent adherent cultures (all systems other than the BT system) was assessed by measuring total protein levels using sulforhodamine B (SRB) staining in parallel cultures at the time of biomarker measurements, indicated as SRB endpoints. For proliferation assays for adherent cell types, individual cell types are cultured at sub-confluence and relative cell numbers quantified by SRB staining at time points optimized for each system (48 h: 3C and CASM3C systems; 72 h: BT and HDF3CGF systems; 96 h: SAg system). SRB was performed by staining cells with 0.1% SRB after fixation with 10% TCA and reading wells at 560 nm.Viability and proliferation of PBMC (T cells) was quantified by Alamar Blue reduction for the SAg and BT systems. For PBMC viability (referred to as PBMC Cytotoxicity within the assay endpoint names), cells were plated (75,000/well in a 96-well plate) and then chemical samples added for 1 h before addition of activators, SEB and TSST-1 (20 ng/mL final concentration each). Cells were incubated for 90 h. Then, Alamar Blue (20 uL/well) (Invitrogen, Cat DAL1100) was added for 6 h, and the plates were read with a fluorescence microplate reader at 546/580 nm (excitation/emission). For PBMC proliferation, cells were plated and activated as above but incubated for only 16 h prior to addition of Alamar Blue. Plates were read after 6 h.
In the case of `CCCCCCCCCCCCCCCCCC(=O)O`, the result was inactive.

As to `Cc1ccc(C)c(O)c1C`, the outcome was inactive.

Consider `CCCCCC(=O)O`, for which the outcome was inactive.

With `CCCCCCCCCCCCCO`, the result was inactive.

On to `CC(CO)OC(C)CO` (stereo not given) (tested in a mixture with another compound), for which the result was inactive.

As for `CCCc1cc(=O)[nH]c(=S)[nH]1`, the result was inactive.

Turning to `Cc1cccc(Nc2cc(Cl)nc(SCC(=O)O)n2)c1C`, the result was inactive.

In the case of `Cc1ccc2ncccc2c1`, the result was inactive.

For the compound `COCCOC[C@H](CC1(C(=O)NC2CCC(C(=O)O)CC2)CCCC1)C(=O)Oc1ccc2c(c1)CCC2` (stereo not given in full), the outcome was inactive.

For `COC(=O)c1ccc(O)cc1`, the result was inactive.

Take `Oc1ccc2c(c1)OC[C@@H](N1CCC(O)(c3ccc(F)cc3)CC1)[C@H]2O`: the result was inactive.

As for `CCCCOC(=O)CCCCCCCCC(=O)OCCCC`, the result was inactive.

Take `CNCc1cc(F)ccc1Oc1ccc(Cl)c(Cl)c1`: the outcome was inactive.

Take `Nc1ccc(S(=O)(=O)c2ccc(N)cc2)cc1`: the result was inactive.

As to `CCc1c(C(=O)NN2CCCCC2)nn(-c2ccc(Cl)cc2Cl)c1-c1ccc(Br)cc1`, the outcome was inactive.

With `CN1CCN(Cc2cc(-c3ccc4[nH]c(=O)oc4c3)co2)[C@@H](c2ccc(F)cc2)C1`, the result was inactive.

On to `CCOC(=O)CCC(=O)OCC`, for which the result was inactive.

Turning to `COc1ccc(S(=O)(=O)N2C(=O)[C@@](c3ccccc3OC)(N3C[C@H](O)C[C@H]3C(=O)N(C)C)c3cc(Cl)ccc32)c(OC)c1`, the result was inactive.

`CC(=O)Oc1ccccc1C(=O)O`: the outcome was inactive.

For `CCCCc1ccc2c(n1)[C@@H](c1ccc(OC)cc1C[C@H](C)C(=O)O)[C@H](C(=O)O)[C@H]2c1ccc2c(c1)OCO2`, the result was inactive.

On to `CCNc1cccc(C)c1`, for which the result was inactive.

For `Cc1cccc(C)c1O`, the outcome was inactive.

As to `CCCCN(CCCC)CCCC`, the result was inactive.

Regarding `CCCCCCCC=O`, the result was inactive.

Regarding `C1CCC(SSC2CCCCC2)CC1`, the result was inactive.

Turning to `C=CCc1ccc(O)c(OC)c1`, the result was inactive.

Turning to `O=c1[nH]cc(F)c(=O)[nH]1`, the outcome was inactive.

For the compound `CCCCCCC(=O)OCC`, the outcome was inactive.

In the case of `CC(=O)OC/C=C(\C)CCC=C(C)C`, the result was inactive.

Take `Cc1ccc(C)c(C)c1`: the result was inactive.

Take `Cc1cccc([N+](=O)[O-])c1C`: the result was inactive.

For `CNC(=O)[C@H]1O[C@@H](n2cnc3c(NCc4cc(Cl)ccc4OCc4cc(C)no4)ncnc32)[C@H](O)[C@@H]1N`, the outcome was inactive.

For the compound `Cc1c(C(=O)O)c(O)cc2c1C(=O)c1c(O)c([C@@H]3O[C@H](CO)[C@@H](O)[C@H](O)[C@H]3O)c(O)c(O)c1C2=O`, the result was inactive.

In the case of `COc1cc(S(=O)(=O)O)c(C)cc1N=Nc1c(O)ccc2cc(S(=O)(=O)O)ccc12`, the outcome was inactive.

As for `CC(=O)C(C)=CC1C(C)=CCCC1(C)C` (stereo not given), the outcome was inactive.

For `c1cc(-c2ccncc2)ccn1`, the outcome was inactive.

For `Cc1ccccc1Cl`, the result was inactive.

In the case of `Nc1nc(N)c2nc(CNc3ccc(C(=O)N[C@@H](CCC(=O)O)C(=O)O)cc3)cnc2n1`, the outcome was inactive.

On to `CC1(C)CC(N=C=O)CC(C)(CN=C=O)C1` (stereo not given), for which the outcome was inactive.

Turning to `Cc1nc(-c2ccc3c(c2)CCN(CCC2CCC(NC(=O)/C=C/c4ccc(F)cc4)CC2)CC3)no1` (stereo not given), the result was inactive.
